Test results taken from ChEMBL document CHEMBL1201862, “PubChem BioAssay data set” (2004).
Screen size: about 400,000 compounds; about 2,100 (0.53%) were called active. About 14% were inconclusive and are not listed. This is one part of a sample in which actives are shown more often than they occur. How the calls were made is not given here.

target: Ataxin-2 (Homo sapiens) (UniProt Q99700); assay: qHTS for Inhibitors of ATXN expression.; type: functional
Sequence (Q99700 whole entry): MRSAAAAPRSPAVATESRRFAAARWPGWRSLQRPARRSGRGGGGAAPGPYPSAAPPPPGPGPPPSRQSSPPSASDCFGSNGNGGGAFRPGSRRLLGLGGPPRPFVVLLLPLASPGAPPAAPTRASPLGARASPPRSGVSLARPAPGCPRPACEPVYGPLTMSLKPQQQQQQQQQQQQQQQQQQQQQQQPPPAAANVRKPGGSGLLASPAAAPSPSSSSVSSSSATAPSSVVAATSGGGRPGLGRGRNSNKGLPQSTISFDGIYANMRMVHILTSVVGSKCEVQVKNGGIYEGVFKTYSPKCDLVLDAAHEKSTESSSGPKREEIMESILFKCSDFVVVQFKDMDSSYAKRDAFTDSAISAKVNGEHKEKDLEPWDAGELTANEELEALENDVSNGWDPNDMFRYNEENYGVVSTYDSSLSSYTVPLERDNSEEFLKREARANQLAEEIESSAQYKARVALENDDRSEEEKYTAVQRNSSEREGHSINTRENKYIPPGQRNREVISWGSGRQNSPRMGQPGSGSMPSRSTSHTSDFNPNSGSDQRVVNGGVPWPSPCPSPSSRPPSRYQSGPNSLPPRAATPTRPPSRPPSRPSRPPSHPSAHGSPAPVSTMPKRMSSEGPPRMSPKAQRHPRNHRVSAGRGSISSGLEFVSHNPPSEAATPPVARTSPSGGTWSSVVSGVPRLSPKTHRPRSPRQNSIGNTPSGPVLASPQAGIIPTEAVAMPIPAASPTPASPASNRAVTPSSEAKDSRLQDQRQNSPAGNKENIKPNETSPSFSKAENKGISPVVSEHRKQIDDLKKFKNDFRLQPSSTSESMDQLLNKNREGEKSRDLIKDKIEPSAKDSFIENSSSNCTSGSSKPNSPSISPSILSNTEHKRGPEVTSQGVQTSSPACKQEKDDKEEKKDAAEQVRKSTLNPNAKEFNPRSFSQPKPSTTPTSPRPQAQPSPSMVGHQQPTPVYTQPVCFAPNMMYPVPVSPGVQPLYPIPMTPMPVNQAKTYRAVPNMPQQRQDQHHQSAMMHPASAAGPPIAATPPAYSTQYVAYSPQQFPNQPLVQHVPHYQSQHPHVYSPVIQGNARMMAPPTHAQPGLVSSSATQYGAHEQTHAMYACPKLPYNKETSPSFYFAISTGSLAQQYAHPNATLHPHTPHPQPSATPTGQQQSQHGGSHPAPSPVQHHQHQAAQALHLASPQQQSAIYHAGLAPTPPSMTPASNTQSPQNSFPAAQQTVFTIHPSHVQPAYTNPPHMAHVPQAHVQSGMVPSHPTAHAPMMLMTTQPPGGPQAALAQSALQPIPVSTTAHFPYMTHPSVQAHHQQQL

Row | SMILES | Potency
1 | CN=C(S)Nc1ccc(OCc2ccccc2)cc1 | inactive
2 | O=C(Nc1cccnc1)Nc1cccc(F)c1 | inactive
3 | O=S(=O)(NCC1CCN(Cc2ccccc2)CC1)c1ccccc1C(F)(F)F | inactive
4 | N=c1c2c(ncn1Cc1ccco1)Oc1ccc3ccccc3c1C2c1ccccc1 (stereo unspecified) | 12.6 µM (active)
5 | CSc1nnc(N2C(=O)C(O)=C(C(=O)c3ccco3)C2c2ccc(F)cc2)s1 (stereo unspecified) | inactive
6 | O=C(NC1CCC(O)CC1)c1cc(-c2ccco2)nc2ccccc12 (stereo unspecified) | inactive
7 | O=c1oc(-c2ccccc2)cc(Cl)c1Cl | 29.9 µM (active)
8 | Oc1cc(NC2CCCCC2)nc(O)n1 | inactive
9 | O=C1c2ccc([N+](=O)[O-])cc2C(=O)N1c1ccc(Cl)cn1 | inactive
10 | CCOC(=O)c1c(C)nc2sc(C(=O)Nc3ccccc3)c(N)c2c1-c1ccc(OC)cc1 | inactive
11 | CCCc1cc(=O)oc2c(C)c(O[C@@H]3O[C@H](CO)[C@@H](O)[C@H](O)[C@H]3O)ccc12 | inactive
12 | O=C(C#Cc1ccccc1)c1ccc([N+](=O)[O-])cc1 | 25.1 µM (active)
13 | CCn1c(SC(C)C(=O)Nc2nnc(C)s2)nnc1-c1ccco1 (stereo unspecified) | inactive
14 | CCn1c(=N)c(C(=O)NCc2cccnc2)cc2c(=O)n3cc(C)ccc3nc21 | inactive
15 | CSc1ccccc1NC(=O)c1cc(C2CC2)on1 | inactive
16 | Cc1cc(NC(=O)Nc2ccc(OCc3ccccc3)cc2)n(C)n1 | inactive
17 | O=C(CN1C(=O)c2ccc([N+](=O)[O-])cc2C1=O)NCc1ccco1 | inactive
18 | COC(=O)CCS(=O)(=O)c1nc(-c2ccccc2)cc(C(F)(F)F)n1 | 39.8 µM (active)
19 | Oc1c(Cl)cc(Cl)cc1/C=N/c1nc[nH]n1 | inactive
20 | c1ccc(-c2nc(N3CCCC3)nc3ccccc23)cc1 | inactive
21 | Cc1ccccc1-c1ccc(/C=C2/SC(N3CCOCC3)=NC2=O)o1 | inactive
22 | O=c1c2ccccc2nc(-c2ccccc2)n1O | inactive
23 | Cc1cc(/C=C(\C#N)C(=O)Nc2ccccc2F)c(C)[nH]1 | inactive

Row | SMILES | Potency
24 | CC1=CC2C(C(O)CC3(C)C2CC(C)C32OCOC23COCO3)C2(C)CC(C=O)=C(O)C=C12 (stereo unspecified) | 15 µM (active)
25 | Nc1ccc2c(c1)nc(O)c1cc(N)ccc12 | inactive
26 | N#Cc1c2ccc(OCC(N)=O)cc2n2ccccc12 | inactive
27 | Cc1ccc(SSc2cc(C)ccc2N)c(N)c1 | 17.8 µM (active)
28 | COc1cc(/C=N/Nc2ccc([N+](=O)[O-])cc2S(=O)(=O)N2CCOCC2)cc(OC)c1OC | inactive
29 | CCCCC[C@H](O)/C=C/[C@H]1CCC(=O)[C@@H]1CCCCCCC(=O)N1CCCCC1CO (stereo partly specified) | 39.8 µM (active)
30 | CN(CC(=O)Nc1ccc(Cl)cc1)C(=O)COc1ncnc2ccccc12 | inactive
31 | Cc1cc(=O)oc2c(CN3CCCC3)c(O)c(Cl)cc12 | inactive
32 | OC[C@@H]1[C@@H](c2ccccc2)C(c2cccc(Cl)c2)=NN1c1ccccc1 | inactive
33 | N=c1oc2cc(O)ccc2cc1C(=O)Nc1ccc(Cl)cc1 | inactive
34 | COc1cccc2[nH]c(C(=O)NCCCN3CCCC3=O)cc12 | inactive
35 | O=C(CN1C(=O)CCC1=O)Nc1nc(-c2ccc3ccccc3c2)cs1 | inactive
36 | Cn1c2nc(=O)[nH]c(=O)c-2cc2ccccc21 | inactive
37 | OC[C@@H]1[C@@H](c2ccc(F)cc2)C(c2ccccc2)=NN1c1ccccc1 | inactive
38 | Nc1cccc2c1C(=O)N(CCOc1ccc(F)cc1)C2=O | inactive
39 | O=C1C=CC(=O)N1CCNc1ncc(C(F)(F)F)cc1Cl | 35.5 µM (active)
40 | O=C1c2cccc3cc([N+](=O)[O-])cc(c23)C(=O)N1CC1CCCO1 (stereo unspecified) | inactive
41 | O=C(Nc1nnc(-c2cccs2)o1)c1cccc(Oc2ccccc2)c1 | 28.2 µM (active)
42 | Cc1cccn2c(=O)c3cc(C#N)/c(=N\C(=O)c4ccncc4)n(CCCOC(C)C)c3nc12 | inactive
43 | CCOC(=O)C1=NN(C(=O)c2ccccc2)C(O)(c2ccc(C)cc2)C1 (stereo unspecified) | inactive
44 | CCOC(=O)C[n+]1ccc2c([nH]c3ccccc32)c1C | inactive
45 | Cc1ccc(C(=O)CSc2nnc(C3CC3)n2C2CC2)s1 | inactive
46 | COc1ccc(-c2nc3ccc(C)cn3c2CC(C)(C)C)cc1OC | 12.6 µM (active)

Row | SMILES | Potency
47 | CN(C)CCNC(=O)C1CCN(Cc2cc3ccccc3n2Cc2ccccc2)CC1 | 28.2 µM (active)
48 | COc1ccc(NC(=O)c2cc3c(=O)n(C)c4ccccc4c3s2)cc1OC | inactive
49 | C=CC[C@@H](CC(=O)NCCO)C(=O)N[C@H](COC(=O)[C@@H](CC=C)Cc1ccc(F)cc1)Cc1c[nH]c2ccccc12 | 35.5 µM (active)
50 | CCN1CN=C(S)N(c2ccccc2C)C1 | inactive
51 | CCOc1ccc2[nH]c3ccc4nonc4c3c2c1 | inactive
52 | Cc1ccc(-c2ccc(/C=C3\SC(N4CCOCC4)=NC3=O)o2)cc1 | inactive
53 | CCc1nc2ccc(C(=O)Nc3nnc(C)s3)cc2nc1CC | inactive
54 | COc1ccc(CNC(=O)CN2C(=O)NC(C)(c3ccc(C(C)(C)C)cc3)C2=O)cc1 (stereo unspecified) | inactive
55 | Cc1cccc2cc3c(NC(=O)C(C)(C)C)nn(CC(C)C)c3nc12 | inactive
56 | CCOc1ccccc1NC(=O)c1ccc2c(O)c(S(=O)(=O)c3ccccc3)c(O)nc2c1 | inactive
57 | C=CCn1c(=N)c(C(=O)NCCCOC)cc2c(=O)n3cc(C)ccc3nc21 | inactive
58 | CCCCc1cc(-c2nnc(S)o2)c2ccccc2n1 | inactive
59 | O=C(NC1CCCC1)c1cc2c(=O)n3ccccc3nc2s1 | inactive
60 | O=c1oc2ccc3ccccc3c2cc1-c1nnc(-c2cccs2)o1 | inactive
61 | CN1C(=O)/C(=N\c2ccc(Cl)cc2)c2c3ccccc3c(O)c3cccc1c23 | inactive
62 | Cc1cc(C(C)(C)C)n2nc(C)c(-c3ccccc3)c2n1 | inactive
63 | CCOC(=O)c1c(CC(C)C)csc1N | inactive
64 | CCN1CCC(O)(/C=C/c2ccc(C)cc2)C(C(=O)/C=C/c2ccc(C)cc2)C1 (stereo unspecified) | 31.6 µM (active)
65 | CNC(=O)c1sc(N2N=C3/C(=C/c4ccccc4)CCCC3C2c2ccccc2)nc1C (stereo unspecified) | inactive
66 | COc1cccc(-c2sc3ccccc3c2-c2ccc(OCCN3CCCCC3)cc2)c1 | 28.2 µM (active)
67 | O=C(N/N=C/c1cc(Br)c(O)c(Br)c1)c1cc2c(ccc3ccccc32)o1 | inactive
68 | O=C(CCCCCn1c(=S)[nH]c2ccc(N3CCOCC3)cc2c1=O)NCc1ccccc1 | inactive
69 | Cc1ccc2[nH]c(/C(C#N)=C\c3ccc([N+](=O)[O-])o3)nc2c1 | 8.91 µM (active)

Row | SMILES | Potency
70 | COc1cc(Nc2ccccn2)cc(C(=O)Nc2cccc(C(F)(F)F)c2)c1 | 28.2 µM (active)
71 | CCC(C)n1c(=N)c(C(=O)NCc2ccccc2)cc2c(=O)n3cc(C)ccc3nc21 (stereo unspecified) | inactive
72 | COCc1cc(C)nc2sc(C(=O)Nc3ccccc3OC)c(N)c12 | inactive
73 | COc1cccc(C(=O)Oc2c(Br)cc(Br)cc2/C=N/NC(=O)c2cc(C)[nH]n2)c1 | inactive
74 | CN(C)CC1CC/C(=C\c2ccc(O)cc2)C1=O (stereo unspecified) | 39.8 µM (active)
75 | COc1ccc(-n2cc(-c3ccccc3)c3c(NCCCN4CCOCC4)ncnc32)cc1 | inactive
76 | Cc1ccccc1CNc1ccc(C(CC(N)=O)NC(=O)c2ccc(Br)cc2)cc1[N+](=O)[O-] (stereo unspecified) | 39.8 µM (active)
77 | Oc1c(Br)cc(Cl)cc1/C=N/c1ccc(N2CCOCC2)cc1 | inactive
78 | CC1(C)Cc2c(cnn2-c2cccc(F)c2)C(NC(=O)CSc2ccccn2)C1 (stereo unspecified) | inactive
79 | CC(=O)c1ccc2c(c1)c(C#N)c1ccccc1[n+]2[O-] | inactive
80 | OC1(c2ccc(Cl)c(Cl)c2)C[n+]2ccccc2N1Cc1ccccc1 (stereo unspecified) | 28.2 µM (active)
81 | O=C(O)c1ccccc1Nc1ccc([N+](=O)[O-])cc1 | inactive
82 | CCC/C=C/c1ccc(CN2C(CC(C)C)C(=O)N(Cc3cn(CCC4OCCO4)nn3)CCS2(=O)=O)cc1 (stereo unspecified) | 35.5 µM (active)
83 | Cc1cccc(OCCCC(=O)N2CCCCCC2)c1C | inactive
84 | COc1cc(OC)nc(C(NC(=O)C2CCN(Cc3c[nH]c4ccccc34)CC2)c2ccc(Cl)cc2)n1 (stereo unspecified) | 35.5 µM (active)
85 | O=C(c1cccn2c(=O)c3cc(Cl)ccc3nc12)N1CCOCC1 | inactive
86 | Nc1[nH]c(C(=O)c2ccccc2)c(-c2ccccc2C(F)(F)F)c1C(=O)NCCc1c[nH]c2ccccc12 | 25.1 µM (active)
87 | CC(=O)c1ccc(NC(=O)CCCN2C(=O)/C(=C/C(C)=C/c3ccccc3)SC2=S)cc1 | 25.1 µM (active)
88 | Cc1cc(N2CCOCC2)ccc1/C=C1/SC(=O)NC1=O | inactive
89 | CCCCN(CC)CCNC(=O)c1cc2c(-c3ccc(Cl)cc3)nn(C)c2s1 | 39.8 µM (active)
90 | CN(C)/C=N/c1nc2ccccc2nc1N1CCCC1 | inactive
91 | Cc1cccc(NS(=O)(=O)c2ccc3nc(O)cc(C(=O)OC(C)C(=O)Nc4ccc([N+](=O)[O-])cc4)c3c2)c1 (stereo unspecified) | inactive
